Screening results from PubChem.
Only some compounds are listed: those with a hit (about 12% of all), similar ones and a draw of the others.
G9a inh: G9a (human) methyltransferase inhibition; Q96KQ7; G9a H3K9 monomethylation, AlphaScreen, 2 h; Potency, µM (highest dose often 102 µM), inactives show top-dose activity, negative = inhibition, actives largely listed as inhibitors; 350,000 tested, 8.8% active; AID 504332; further: potency means the concentration at half of the fitted maximal effect; on the % scale 0 is the no-effect control and ±100 the full control effect; nearly all actives have a fitted effect of over 75% in size
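Step 1: enzyme (final 20 nM) with compound, 15 min RT. Step 2: substrate peptide 500 nM and SAM 20 uM, 2 h RT. Step 3: anti-H3K9me1 antibody and AlphaScreen beads, 10 min, then plate read.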
PI5P4Ka inh: blocks human PI5P4K alpha kinase activity. max response, %. P48426. 330,000 tested, 1.2% active. AID 652105. PI5P4Kalpha enzyme, ADP-Glo luminescence, 60 min; active compounds read low; active means max response of -50% or lower; inconclusive means between -30% and -50%; inactive means -30% or higher; further: value at the top dose of about 77 µM; on the % scale 0 is the no-effect control and ±100 the full control effect
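ADP-Glo luminescence end-point after a 60 min room-temperature kinase reaction. PI5P4Kalpha and substrate in HEPES pH 7.4 buffer with EGTA, 0.1% CHAPS and 5% DMSO; ATP at 5 microM final.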
JMJD2A Tudor: inhibitors of human JMJD2A Tudor domain; Potency, µM (top dose mostly 114 µM), without a hit: top-dose activity change, negative = inhibition, most hits filed as inhibitors; AlphaScreen JMJD2A-Tudor / H3K4me3 peptide binding; 390,000 tested, 4.4% active; further: potency means the concentration at half of the fitted maximal effect; on the % scale 0 is the no-effect control and ±100 the full control effect; nearly all actives have a fitted effect of over 50% in size
BAZ2B inh: inhibitors of human BAZ2B bromodomain; Potency, µM (highest dose often 114 µM), inactives show at the highest dose activity change, negative = inhibition, most hits filed as inhibitors; AlphaScreen BAZ2B-H3K14Ac peptide displacement; Q9UIF8; AID 504333; 360,000 tested, 4.4% active; further: potency means the concentration at half of the fitted maximal effect; on the % scale 0 is the no-effect control and ±100 the full control effect; nearly all actives have a fitted effect of over 60% in size
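BAZ2B 50 nM plus b-H3(5-23)K14Ac 50 nM, PBS pH 7.4/0.01% Tween-20, 30 min RT; compound added (max 110 uM), 30 min RT; streptavidin donor/Ni-chelate acceptor beads 10 ug/mL final, 20 min dark; AlphaScreen read.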
PLK1 PBD inh: PLK1 (human) polo-box domain binding inhibition | P53350 | Plk1 PBD binding of FITC phosphopeptide, fluorescence polarization | Potency, µM, for inactives: max response, negative = inhibition, hits mostly inhibitors | 360,000 tested, 2.8% active; further: potency means the concentration at half of the fitted maximal effect; series mostly up to about 57 µM; on the % scale 0 is the no-effect control and ±100 the full control effect; nearly all actives have a fitted effect of over 65% in size
Target sequence (P53350 whole entry, looked up, the tested form may be a part): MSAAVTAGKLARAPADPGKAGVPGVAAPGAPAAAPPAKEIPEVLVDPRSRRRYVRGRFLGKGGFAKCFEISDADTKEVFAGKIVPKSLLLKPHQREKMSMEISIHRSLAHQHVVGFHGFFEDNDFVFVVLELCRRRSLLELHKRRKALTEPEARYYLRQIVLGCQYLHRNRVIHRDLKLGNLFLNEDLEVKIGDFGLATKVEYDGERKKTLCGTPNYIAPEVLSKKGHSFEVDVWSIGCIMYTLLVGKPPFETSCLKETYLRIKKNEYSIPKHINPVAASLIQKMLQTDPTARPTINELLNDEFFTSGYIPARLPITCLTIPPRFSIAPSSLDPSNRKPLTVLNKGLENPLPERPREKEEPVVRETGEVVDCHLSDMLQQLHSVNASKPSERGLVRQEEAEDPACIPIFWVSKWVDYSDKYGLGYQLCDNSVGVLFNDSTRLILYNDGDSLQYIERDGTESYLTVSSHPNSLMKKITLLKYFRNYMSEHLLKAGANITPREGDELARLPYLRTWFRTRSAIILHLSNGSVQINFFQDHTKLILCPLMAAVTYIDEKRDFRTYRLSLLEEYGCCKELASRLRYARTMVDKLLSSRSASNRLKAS
HP1b chromo inh: blocks HP1-beta chromodomain binding to methylated histone tails; AlphaScreen HP1-beta / biotin-H3K9me3 peptide binding; Potency, µM (series often up to 114 µM), inactives show at the top dose activity change, negative = inhibition, usual class: inhibitors; 390,000 tested, 0.56% active; AID 540317; further: potency means the concentration at half of the fitted maximal effect; nearly all actives have a fitted effect of over 70% in size
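HP1-beta protein (50 nM final) preincubated 30 min at room temperature with biotinylated H3(1-18)K9me3 peptide (50 nM) in PBS pH 7.4, 0.01% Tween-20, then compound added for 30 min. AlphaScreen streptavidin donor/nickel chelate acceptor beads (10 ug/mL final), 30 min dark, luminescence read.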
* hit, by the source's call; [ ] = another dose, or the depositor's remark. Unless noted, the call rests on the fitted dose curve; in most records, active means well fitted curve in the direction sought with a large enough effect; inconclusive means small, poorly fitted or top-dose-only effect, or another doubt; inactive means no such curve, though single readings can be large; an effect the other way counts as inactive or inconclusive.

What do the screens show for `COc1cc(Br)cc(/C=N/NC(=O)Cc2ccc(C(F)(F)F)cc2[N+](=O)[O-])c1O`?
G9a inh: 17%; PI5P4Ka inh: 6; JMJD2A Tudor: 89µM*; BAZ2B inh: 8%; PLK1 PBD inh: inconclusive; HP1b chromo inh: -11%

What do the screens show for `COC(=O)[C@]12CCCCC=C1N(CCC1=CCCCC1)C(=O)[C@H](CC(=O)NCCCCc1ccccc1)C2`?
PI5P4Ka inh: 11; PLK1 PBD inh: -14%

What do the screens show for `CCOc1ccc(-n2c(-c3ccccc3)c[nH]c2=S)cc1`?
G9a inh: 1.3µM*; PI5P4Ka inh: -16; JMJD2A Tudor: inconclusive; BAZ2B inh: -11%; PLK1 PBD inh: -3%; HP1b chromo inh: 25%

What do the screens show for `Cc1ccc(C)c(S(=O)(=O)N2CCN(C(=O)C3CCN(C(=O)c4ccc(F)cc4)CC3)CC2)c1`?
G9a inh: 7%[12.7 µM]; PI5P4Ka inh: -7; JMJD2A Tudor: -16%; BAZ2B inh: 7%; PLK1 PBD inh: -5%; HP1b chromo inh: 7%

How did O=C(Nc1ccc2ncccc2c1)c1ccccc1 do in these assays?
PI5P4Ka inh: -22; JMJD2A Tudor: 22µM*; BAZ2B inh: -31%; PLK1 PBD inh: 8.4µM*; HP1b chromo inh: -30%

How did CCOc1ccc(CN2CCN(CC3=Cc4cccc(OC)c4OC3)CC2CCO)cc1 (stereo not drawn) do in these assays?
G9a inh: 1%[12.7 µM]; PI5P4Ka inh: 0; JMJD2A Tudor: -27%; BAZ2B inh: -14%; PLK1 PBD inh: -3%; HP1b chromo inh: 16%

What do the screens show for `O=C(CN1CCCC1)Nc1nc(-c2ccc3c(c2)CCN3C(=O)c2ccccc2F)cs1`?
G9a inh: inconclusive; PI5P4Ka inh: 1; JMJD2A Tudor: inconclusive; BAZ2B inh: -28%; PLK1 PBD inh: -1%; HP1b chromo inh: -6%

How did COc1ccc(C(=O)C2CCCN(C(=O)c3ccc4nccnc4c3)C2)c(C)c1 (stereo not drawn) do in these assays?
G9a inh: -6%; PI5P4Ka inh: -4; JMJD2A Tudor: -4%; BAZ2B inh: -23%; PLK1 PBD inh: 0%; HP1b chromo inh: 34%

What do the screens show for `CCC(C)(Oc1ccc(C2(c3ccc(OC(C)(CC)C(=O)O)cc3)CCCCC2)cc1)C(=O)O` (stereo not drawn)?
G9a inh: -5%[12.7 µM]

Results for COc1ccccc1NC(=O)CN1CCN(CC(=O)Nc2ccc(OCc3ccccc3)cc2)CC1 ?
G9a inh: 35µM*; PI5P4Ka inh: 1; JMJD2A Tudor: -27%; BAZ2B inh: -34%; PLK1 PBD inh: -1%; HP1b chromo inh: 2%

How did CCC1CCCCN1C(=O)N[C@@H](CCSC)C(=O)OC (stereo partly drawn) do in these assays?
G9a inh: inconclusive; PI5P4Ka inh: -4; JMJD2A Tudor: -12%; BAZ2B inh: -3%; PLK1 PBD inh: 1%; HP1b chromo inh: 17%

How did CN(C)Cc1c(C(=O)N/N=C/c2ccc(-c3ccccc3)cc2)nnn1-c1nonc1N do in these assays?
G9a inh: 65%; PI5P4Ka inh: -9; JMJD2A Tudor: inconclusive; BAZ2B inh: -10%; PLK1 PBD inh: 21µM*; HP1b chromo inh: 16%

What do the screens show for `O=C(CSc1ccc2ccccc2c1)NCCCN1CCCC1=O`?
G9a inh: inconclusive; PI5P4Ka inh: -5; JMJD2A Tudor: 6%; BAZ2B inh: -11%; PLK1 PBD inh: -12%; HP1b chromo inh: 47%

How did COc1cc([N+](=O)[O-])ccc1NC(=O)N1CCC2(CC1)Nc1cc(F)ccc1-n1cccc12 do in these assays?
G9a inh: inconclusive; JMJD2A Tudor: -30%; BAZ2B inh: -23%; HP1b chromo inh: -2%[57 µM]

What do the screens show for `Cc1ccc(NC(=O)CNc2ccccc2N2CCCC2=O)cc1S(=O)(=O)N1CCOCC1`?
G9a inh: 45µM*; PI5P4Ka inh: -6; JMJD2A Tudor: -10%; BAZ2B inh: 7%; PLK1 PBD inh: 3%; HP1b chromo inh: 13%

Results for CCC(CN(C)C)Oc1cc(NCc2ccccc2)c2ncn(C(C)C)c2c1 (stereo not drawn) ?
PI5P4Ka inh: -29; JMJD2A Tudor: 89µM*; PLK1 PBD inh: inconclusive; HP1b chromo inh: 8%

What do the screens show for `Cc1ccc(N=Nc2c(C)[nH][nH]c2=O)c(C)c1`?
G9a inh: inconclusive; PI5P4Ka inh: -2; JMJD2A Tudor: inconclusive; BAZ2B inh: inconclusive; PLK1 PBD inh: 0%; HP1b chromo inh: -24%

How did Cc1ccc(N2C(=O)CS(=O)(=O)C23C(=O)N(C)c2ccccc23)cc1F (stereo not drawn) do in these assays?
G9a inh: 13µM*; JMJD2A Tudor: -10%; BAZ2B inh: 6%[57.1 µM]; HP1b chromo inh: 17%

Results for O=C(NCCN1CCCCCC1)C1CCC(CNS(=O)(=O)c2cccc3cccnc23)CC1 (stereo not drawn) ?
G9a inh: 45µM*; PI5P4Ka inh: -3; JMJD2A Tudor: inconclusive; BAZ2B inh: -32%; PLK1 PBD inh: inconclusive; HP1b chromo inh: 25%

Results for CS(=O)(=O)c1ccccc1C(=O)N1CCN(S(=O)(=O)c2ccc(C3CCCCC3)cc2)CC1 ?
G9a inh: 50µM*; PI5P4Ka inh: 15; JMJD2A Tudor: -32%; BAZ2B inh: -32%; PLK1 PBD inh: -4%; HP1b chromo inh: 7%

Results for CC(C)c1ccc(CN2CCN(C(=O)CCl)CC2)cc1 ?
G9a inh: inconclusive; PI5P4Ka inh: 3; JMJD2A Tudor: -2%; BAZ2B inh: -37%; PLK1 PBD inh: -23%; HP1b chromo inh: 39%

How did Cc1ccc(C)c(NC(=O)CCC(=O)N/N=C/c2cc([N+](=O)[O-])ccc2O)c1 do in these assays?
G9a inh: 0%; PI5P4Ka inh: 3; JMJD2A Tudor: 1%[11.4 µM]; BAZ2B inh: -1%; PLK1 PBD inh: 38µM*; HP1b chromo inh: -6%

Results for COc1ccccc1C(=O)NC(CCSC)C(=O)NCCCSc1ccccc1 (stereo not drawn) ?
G9a inh: 56µM*; PI5P4Ka inh: 9; JMJD2A Tudor: -34%; BAZ2B inh: inconclusive; PLK1 PBD inh: -3%; HP1b chromo inh: -12%

How did CCOC(=O)C1CCCN(C(=O)c2ccc3c(c2)OCO3)C1 (stereo not drawn) do in these assays?
G9a inh: 14%[59 µM]; PI5P4Ka inh: -1; JMJD2A Tudor: 1%[57.1 µM]; BAZ2B inh: -3%; PLK1 PBD inh: -20%; HP1b chromo inh: 39%

Results for Nc1nc2c(ncn2[C@@H]2O[C@H](CNS(=O)(=O)c3cccnc3)[C@@H](O)[C@H]2O)c(=O)[nH]1 ?
PI5P4Ka inh: 2; PLK1 PBD inh: -2%

How did CCCCOc1ccc(C(=O)OCC(=O)N2CCOCC2)cc1 do in these assays?
G9a inh: 7%; PI5P4Ka inh: 1; JMJD2A Tudor: 5%; BAZ2B inh: 4%; PLK1 PBD inh: -11%; HP1b chromo inh: 23%
